Drawing on PubChem BioAssay (Tox21), this text covers Potency and outcome for six compounds.

Experiment [1] in a line: qHTS assay to identify small molecule agonists of the RXR signaling pathway - cell viability counter screen (AID 1159529). Note: nearly all actives have a fitted effect of over 50% in size. Note: potency is the fitted concentration of half-maximal effect. The essentials:
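RXR-alpha-UAS-bla HEK 293T cells in medium with 2% charcoal-stripped FBS were pre-incubated 5 hr, then compound-treated 16 hr at 37 C. Viability was read by CellTiter-Glo luminescence in the same wells as the beta-lactamase assay, with tetraoctyl ammonium bromide as positive control.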

Experiment [2] is described as follows: qHTS assay to identify small molecule antagonists of the retinoid acid receptor (RAR) signaling pathway - cell viability counter screen (AID 1159551). Note: nearly all actives have a fitted effect of over 35% in size. Note: potency is the fitted concentration of half-maximal effect. A digest of the protocol: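 C3RL4 RARE-luciferase line; cpds + retinol 1 uM final, 6 h, 37 C/5% CO2; CellTiter-Glo ATP luminescence, 30 min RT.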
In experiment [3] the target is Nuclear receptor subfamily 1 group I member 3 (Homo sapiens) (UniProt Q14994). Nature of the experiment: qHTS assay to identify small molecule agonists of the constitutive androstane receptor (CAR) signaling pathway (AID 1224839). Note: series mostly up to about 92 µM; nearly all actives have a fitted effect of over 15% in size. The essentials: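 HepG2 cells stably co-transfected with hCAR and a CYP2B6-2.2kb luciferase reporter; compounds at 15 concentrations with 0.75 uM PK11195 present. After 24 hr at 37 C, luciferase read by ONE-Glo luminescence.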
Chain of Nuclear receptor subfamily 1 group I member 3 (Homo sapiens) (Q14994 whole entry, looked up): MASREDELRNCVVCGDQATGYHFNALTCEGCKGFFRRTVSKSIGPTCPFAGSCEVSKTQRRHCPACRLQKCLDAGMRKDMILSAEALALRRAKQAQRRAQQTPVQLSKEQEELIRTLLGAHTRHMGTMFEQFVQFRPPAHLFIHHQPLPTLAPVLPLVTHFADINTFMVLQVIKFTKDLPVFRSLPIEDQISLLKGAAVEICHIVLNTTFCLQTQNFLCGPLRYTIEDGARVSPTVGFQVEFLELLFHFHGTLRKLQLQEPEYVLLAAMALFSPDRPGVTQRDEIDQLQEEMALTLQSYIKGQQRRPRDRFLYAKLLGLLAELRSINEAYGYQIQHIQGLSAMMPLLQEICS

A short description of experiment [4]: qHTS assay to identify small molecule antagonists of the estrogen related receptor signaling pathway with the pleiotropic PPARgamma coactivator (PGC) from Tox21 10K library - cell viability counter screen (AID 1224840; active = well fitted cell-killing curve with a large enough effect in the repeat runs, not every such curve was filed as active; note: nearly all actives have a fitted effect of over 40% in size; note: potency is the fitted concentration of half-maximal effect). The essentials: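 Fluorescence read-out of CellTiter-Fluor viability reagent, added after cells had been exposed to compound in DMSO for 17.5 h at 37 C; 30 min development at 37 C/5% CO2. Cells: PGC/ERR line, 2,000/well.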

Experiment [5] can be described thus: qHTS RealTime-Glo MT Cell Viability Assay in HEK293 cells - 16 hour (AID 1224872). Note: nearly all actives have a fitted effect of over 50% in size. Note: potency is the fitted concentration of half-maximal effect. A digest of the protocol:
(§1)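 Homogeneous bioluminescent viability format in HEK293 cells (600 cells/well). Following 5 h at 37 C/5% CO2, 23 nL compound was pintooled; the signal was measured repeatedly during 40 h incubation.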

Experiment [6] is described as follows: qHTS RealTime-Glo MT Cell Viability Assay in HepG2 cells - 8 hour (AID 1224873). Note: nearly all actives have a fitted effect of over 55% in size. Note: potency is the fitted concentration of half-maximal effect. The essentials:
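HepG2 cells (600/well) mixed with RealTime-Glo MT reagent, settled 5 h at 37 C/5% CO2 before compound addition. Nonlytic NanoLuc luminescence from viable-cell prosubstrate reduction read repeatedly during 40 h treatment at 37 C.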

Experiment [7] can be described thus: A CellTox Green Cytotoxicity Assay to monitor cytotoxicity in HEK293 cells - 24 hour (AID 1224875). Note: nearly all actives have a fitted effect of over 45% in size. Note: potency is the fitted concentration of half-maximal effect. The essentials: (§2)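 Read-out: fluorescence of a cell-impermeant cyanine dye staining DNA of dead cells, proportional to cytotoxicity. HEK293, 600 cells/well with reagent, compound (23 nL DMSO) added after 5 h; reads at 0, 8, 16, 24, 32, 40 h.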
The nature of experiment [8]: A CellTox Green Cytotoxicity Assay to monitor cytotoxicity in HEK293 cells - 32 hour (AID 1224881). Note: nearly all actives have a fitted effect of over 40% in size. Note: potency is the fitted concentration of half-maximal effect. The essentials: as §2
The nature of experiment [9]: qHTS RealTime-Glo MT Cell Viability Assay in HEK293 cells - 24 hour (AID 1224886). Note: nearly all actives have a fitted effect of over 50% in size. Note: potency is the fitted concentration of half-maximal effect. The essentials: as §1
The nature of experiment [10]: qHTS assay to identify small molecule agonists of the androgen receptor (AR) signaling pathway in the presence of an antagonist - cell viability counter screen (AID 1259379). Note: nearly all actives have a fitted effect of over 25% in size. Note: potency is the fitted concentration of half-maximal effect. A digest of the protocol: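 Viability counter screen: CellTiter-Fluor fluorescence, measured in the same wells as the luciferase read-out. MDA-kb2 cells, 3,000/well, with nilutamide at 3.0uM final and compounds at 15 concentrations, 16 hr at 37C, 0% CO2.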

The target in experiment [11] is Thyrotropin receptor (Homo sapiens) (UniProt P16473). Nature of the experiment: qHTS assay to identify small molecule antagonists of the thyroid stimulating hormone receptor (TSHR) signaling pathway (AID 1259385; calls by dose curve; note: nearly all actives have a fitted effect of over 20% in size; note: potency is the fitted concentration of half-maximal effect). The essentials:
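TSHR-HEK293 cells (800/well) plated 18 h, then compounds with Ro20-1724 and TSH at 1.5 ng/mL final, 30 min at room temperature. cAMP quantified by HTRF (cAMP-d2/anti-cAMP-cryptate, 1 h); 15 concentrations in triplicate.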

Experiment [12] concerns the target Progesterone receptor (Homo sapiens) (UniProt P06401). Nature of the experiment: qHTS assay to identify small molecule agonists of the progesterone receptor (PR) signaling pathway (AID 1346784; calls by dose curve; note: nearly all actives have a fitted effect of over 30% in size). A digest of the protocol:
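PR-UAS-bla HEK 293T cells (beta-lactamase reporter under UAS) in 2% charcoal-stripped FBS, dosed with 23 nL compound after 6 hr, incubated 16hr at 37C. LiveBLAzer B/G FRET substrate added, fluorescence read after 2 hours.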

A short description of experiment [13]: Human pregnane X receptor (PXR) small molecule agonists, qHTS cell viability counter screen (AID 1346977). Note: nearly all actives have a fitted effect of over 50% in size. Note: potency is the fitted concentration of half-maximal effect. A digest of the protocol: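 PXR-Luc HepG2 cells (2,000/well, 5% charcoal-stripped FBS) preincubated 5 hr, then exposed to compounds 24 hr at 37 C. Viability read in the same wells by CellTiter-Fluor fluorescence, reagent added at 23 hr, 1 hr incubation.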

Experiment [14] has as its target Cytochrome P450 2D6 (Homo sapiens) (UniProt P10635). Nature of the experiment: Cytochrome P450 Family 2 Subfamily D Member 6 (CYP2D6) small molecule antagonists: luciferase reporter qHTS assay (AID 1671196). Note: nearly all actives have a fitted effect of over 50% in size. Note: potency is the fitted concentration of half-maximal effect. The essentials: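 Luminogenic proluciferin substrate, CYP2D6 enzyme; 10 min RT preincubation with compound, NADPH regeneration system added, 1 h RT. Stop/detection reagent, 20 min RT, luminescence read (RLU). Signal proportional to CYP activity.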

Experiment [15] in a line: qHTS assay to identify small molecule agonists of the hypoxia (HIF-1) signaling pathway - cell viability counter screen (AID 1224844; calls by dose curve; note: nearly all actives have a fitted effect of over 50% in size; note: potency is the fitted concentration of half-maximal effect). A digest of the protocol:
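CellTiter-Glo luminescence read-out, 30 min RT, taken in the same wells as the beta-lactamase HRE reporter assay; HRE-bla ME-180 cells, 0.5% dialyzed FBS, 17 hr compound treatment at 37C, 5% CO2.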

Experiment [16] in a line: qHTS assay to identify small molecule antagonists of the estrogen receptor beta (ER-beta) signaling pathway - cell viability counter screen (AID 1259382). Note: nearly all actives have a fitted effect of over 55% in size. Note: potency is the fitted concentration of half-maximal effect. A digest of the protocol: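 Luminescent ATP read-out (CellTiter-Glo, 30 min, RT) taken in the same wells as the bla reporter assay. HEK293T ER-beta-UAS-bla cells in 2% charcoal-stripped FBS were exposed to compounds with 1nM E2 for 16 hr at 37C.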

A short description of experiment [17]: qHTS assay to identify small molecule antagonists of the progesterone receptor (PR) signaling pathway - cell viability counter screen (AID 1346798). Note: nearly all actives have a fitted effect of over 50% in size. Note: potency is the fitted concentration of half-maximal effect. A digest of the protocol:
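PR-UAS-bla HEK293T cells, 3,000/well in 2% charcoal-stripped FBS medium, dosed with compounds plus R5020 agonist and incubated 16 h at 37C. Viability then measured in the same wells by CellTiter-Glo luminescence after 30 min at RT.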

Experiment [18] has as its target Thyrotropin-releasing hormone receptor (Homo sapiens) (UniProt P34981). Description: qHTS assay to identify small molecule agonists of the thyrotropin-releasing hormone receptor (TRHR) signaling pathway (AID 1346891; calls by dose curve; note: series mostly up to about 58 µM). A digest of the protocol: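 HEK293 cells expressing TRHR plated 18 h at 37 C/5% CO2, calcium dye-loaded 2 h at 37 C, then compound added (agonist mode); kinetic calcium fluorescence read 3 min at 1 s intervals; 15 concentrations in triplicate.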

Experiment [19] can be described thus: Caspase-3/7 induction in HepG2 cells by small molecules, qHTS cell viability counter screen (AID 1346981). Note: nearly all actives have a fitted effect of over 30% in size. Note: potency is the fitted concentration of half-maximal effect. The essentials: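 Fluorescence read-out of live-cell protease activity (CellTiter-Fluor) after 1 hr with reagent. This was measured in the same wells as the caspase-3/7 luminescence, on HepG2 cells exposed to DMSO-dissolved compounds for 16 hr at 37 C.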

Experiment [20] is described as follows: Caspase-3/7 induction in CHO-K1 cells by small molecules, qHTS cell viability counter screen (AID 1346979). Note: potency is the fitted concentration of half-maximal effect; nearly all actives have a fitted effect of over 35% in size. The essentials:
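Wild-type CHO-K1 cells (1,500/well) treated with compound after 5 h plating; after 16 h at 37C, viability read as CellTiter-Fluor fluorescence following 1 h reagent incubation, in the same wells as the caspase read.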

A number with no mark means an inactive call. Results filed as inconclusive are left out. The source made the active and inactive calls. Unless noted, calls come from the whole dose curve; as a rule, active = well fitted curve in the direction sought with a large enough effect in the repeat runs; inconclusive = weak or mixed curves; inactive = no such curve, though single readings can be large; an effect the other way counts as inactive or inconclusive.

Chain of Thyrotropin receptor (Homo sapiens) (P16473 whole entry, looked up): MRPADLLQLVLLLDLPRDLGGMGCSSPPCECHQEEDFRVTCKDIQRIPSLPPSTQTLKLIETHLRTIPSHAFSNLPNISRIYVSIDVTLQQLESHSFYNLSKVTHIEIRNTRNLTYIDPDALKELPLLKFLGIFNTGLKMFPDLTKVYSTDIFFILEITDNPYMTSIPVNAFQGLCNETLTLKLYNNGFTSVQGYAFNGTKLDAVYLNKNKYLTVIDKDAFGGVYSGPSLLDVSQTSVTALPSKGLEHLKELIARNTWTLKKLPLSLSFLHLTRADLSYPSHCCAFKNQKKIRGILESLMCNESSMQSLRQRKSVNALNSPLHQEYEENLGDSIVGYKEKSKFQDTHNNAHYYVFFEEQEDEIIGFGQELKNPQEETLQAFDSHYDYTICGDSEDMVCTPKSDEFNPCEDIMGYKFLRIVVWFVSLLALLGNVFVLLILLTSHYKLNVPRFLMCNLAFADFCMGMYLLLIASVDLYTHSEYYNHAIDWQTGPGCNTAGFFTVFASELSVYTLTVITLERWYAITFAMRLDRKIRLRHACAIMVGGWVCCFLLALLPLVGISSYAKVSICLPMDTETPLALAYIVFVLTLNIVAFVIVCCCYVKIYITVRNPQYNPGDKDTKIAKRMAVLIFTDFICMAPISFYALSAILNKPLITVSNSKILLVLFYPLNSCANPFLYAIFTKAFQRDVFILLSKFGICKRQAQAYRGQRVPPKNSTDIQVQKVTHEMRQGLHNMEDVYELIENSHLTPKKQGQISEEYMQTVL
Chain of Cytochrome P450 2D6 (Homo sapiens) (P10635 whole entry, looked up): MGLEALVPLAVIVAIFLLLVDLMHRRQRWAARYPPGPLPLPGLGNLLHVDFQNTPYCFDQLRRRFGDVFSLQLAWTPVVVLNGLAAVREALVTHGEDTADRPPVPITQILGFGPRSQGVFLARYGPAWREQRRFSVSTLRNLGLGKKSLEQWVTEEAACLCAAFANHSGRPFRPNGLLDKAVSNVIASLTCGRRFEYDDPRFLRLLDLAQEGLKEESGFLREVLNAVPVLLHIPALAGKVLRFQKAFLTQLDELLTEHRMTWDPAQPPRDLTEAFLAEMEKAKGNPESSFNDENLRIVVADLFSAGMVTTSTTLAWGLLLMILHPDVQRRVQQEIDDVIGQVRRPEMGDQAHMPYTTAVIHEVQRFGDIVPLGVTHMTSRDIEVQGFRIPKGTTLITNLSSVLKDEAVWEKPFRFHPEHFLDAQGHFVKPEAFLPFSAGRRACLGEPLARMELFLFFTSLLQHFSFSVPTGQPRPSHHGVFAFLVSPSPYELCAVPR
Chain of Thyrotropin-releasing hormone receptor (Homo sapiens) (P34981 whole entry, looked up): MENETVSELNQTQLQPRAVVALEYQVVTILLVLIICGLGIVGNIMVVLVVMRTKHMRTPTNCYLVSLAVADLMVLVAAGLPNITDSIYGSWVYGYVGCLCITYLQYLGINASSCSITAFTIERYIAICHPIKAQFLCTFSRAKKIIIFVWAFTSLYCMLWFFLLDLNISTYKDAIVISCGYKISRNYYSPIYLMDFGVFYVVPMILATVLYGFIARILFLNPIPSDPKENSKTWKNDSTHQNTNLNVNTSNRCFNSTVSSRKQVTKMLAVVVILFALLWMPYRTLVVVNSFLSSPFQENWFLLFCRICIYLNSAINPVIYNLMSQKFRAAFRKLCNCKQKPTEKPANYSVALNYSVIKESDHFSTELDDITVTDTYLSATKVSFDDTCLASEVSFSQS
Chain of Progesterone receptor (Homo sapiens) (P06401 whole entry, looked up): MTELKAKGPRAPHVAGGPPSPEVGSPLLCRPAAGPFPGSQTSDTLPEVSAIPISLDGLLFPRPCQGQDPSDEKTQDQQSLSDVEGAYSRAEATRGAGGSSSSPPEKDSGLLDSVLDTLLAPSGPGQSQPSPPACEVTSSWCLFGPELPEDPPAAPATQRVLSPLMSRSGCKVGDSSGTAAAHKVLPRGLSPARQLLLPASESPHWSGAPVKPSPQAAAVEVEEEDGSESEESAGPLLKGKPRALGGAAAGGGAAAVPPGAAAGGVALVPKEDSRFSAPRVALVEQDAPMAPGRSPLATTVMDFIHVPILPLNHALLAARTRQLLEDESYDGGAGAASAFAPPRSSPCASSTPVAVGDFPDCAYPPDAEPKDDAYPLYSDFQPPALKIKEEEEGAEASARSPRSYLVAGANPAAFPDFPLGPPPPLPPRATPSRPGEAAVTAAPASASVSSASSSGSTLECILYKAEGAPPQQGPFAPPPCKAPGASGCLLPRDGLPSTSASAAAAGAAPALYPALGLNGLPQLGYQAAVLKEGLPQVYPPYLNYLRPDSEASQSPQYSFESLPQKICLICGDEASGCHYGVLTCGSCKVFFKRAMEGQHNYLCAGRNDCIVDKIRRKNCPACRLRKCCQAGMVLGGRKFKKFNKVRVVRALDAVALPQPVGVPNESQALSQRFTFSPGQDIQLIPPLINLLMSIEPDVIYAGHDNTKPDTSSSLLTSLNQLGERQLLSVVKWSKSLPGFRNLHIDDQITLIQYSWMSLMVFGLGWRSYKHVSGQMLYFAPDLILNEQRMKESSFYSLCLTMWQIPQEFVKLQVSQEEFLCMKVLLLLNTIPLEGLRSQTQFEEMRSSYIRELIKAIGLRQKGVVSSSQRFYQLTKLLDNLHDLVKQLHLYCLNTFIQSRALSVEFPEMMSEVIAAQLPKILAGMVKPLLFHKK

`O=C1C(I)=CC(=C(c2cc(I)c(O)c(I)c2)c2ccccc2C(=O)O)C=C1I`: the Potency entry in experiment [1], in experiment [2], in [3], in [4], in experiment [5] and in experiment [6] was “inactive” in each case. Besides, the Potency result in experiment [7], in experiment [8], in [9], in [10], in [11] and in experiment [13] was “inactive” throughout. The Potency result in experiment [14] is “inactive”. The call in experiment [12] was inactive.

With `OC(Cc1ccccc1Cl)(Cn1[nH]cnc1=S)C1(Cl)CC1` (stereo not drawn), the Potency entry in experiment [2], in experiment [3], in experiment [15], in experiment [6], in experiment [7] and in experiment [8] was “inactive” each time. The Potency result in experiment [16], in [11], in [17], in experiment [13] and in experiment [19] was “inactive” throughout. Moreover, in experiment [18], the compound was classed as inactive.

Turning to `ClC1=C(Cl)[C@]2(Cl)[C@@H]3[C@@H](Cl)[C@H]4O[C@H]4[C@@H]3C1(Cl)C2(Cl)Cl`, the Potency in experiment [1] is 49 µM (active); in [5] it was 54.9 µM (active); in [7], 54.9 µM (active); in experiment [8], 54.9 µM (active). The Potency result in experiment [15], in experiment [10], in experiment [17], in [19] and in experiment [14] was “inactive” throughout. Besides, in experiment [12], the call was inactive.

For the compound `Nc1ccc([N+](=O)[O-])cc1`, the Potency in experiment [4] was 30.6 µM (active); in experiment [5], 21.9 µM (active); in [7], 49 µM (active); in [8], 38.9 µM (active); in experiment [9] it was 24.5 µM (active); in experiment [10] it was 30.6 µM (active). Moreover, the Potency was 8.63 µM (active) in experiment [17]; 34.4 µM (active) in [13]; 43.3 µM (active) in experiment [20]; 40.9 µM (active) in [19]; 50.2 µM (active) in experiment [14]. Besides, the Potency entry in experiment [6] is “inactive”.

Regarding `Cc1nnc2n1-c1sc(CCc3ccc(CC(C)C)cc3)cc1C(c1ccccc1Cl)=NC2C` (stereo not drawn), the Potency in [1] is 23.9 µM (active); in experiment [15], 19 µM (active); in experiment [5], 19 µM (active); in experiment [9], 10.7 µM (active); in experiment [16] it was 33.5 µM (active); in experiment [20], 29.8 µM (active). Moreover, the Potency entry in [7] and in [11] was “inactive” in each case. In [18], the compound was classed as inactive.

Consider `Cc1ccc(N(SC(F)(Cl)Cl)S(=O)(=O)N(C)C)cc1`, for which the Potency in [1] is 38.9 µM (active); in experiment [2], 48.6 µM (active); in experiment [4] it was 24.3 µM (active); in experiment [15], 17.4 µM (active); in [5], 5.49 µM (active); in [6], 21.9 µM (active). Moreover, the Potency is 17.4 µM (active) in experiment [7]; 5.49 µM (active) in experiment [8]; 5.49 µM (active) in experiment [9]; 27.3 µM (active) in [10]; 61.1 µM (active) in experiment [11]; 43.3 µM (active) in experiment [13]. Also, the Potency was 4.33 µM (active) in [20] and 61.1 µM (active) in experiment [19]. For the same compound, in [3], the Potency result is “inactive”. The compound was called inactive in experiment [18].
